We go through four molecules from PubChem BioAssay.

The nature of experiment [1]: compounds binding Alexa647 anti-His antibody – biochemical, small-molecule microarray, 635 nm fluorescence, artefact control for SMM control protein annotation, primary screen (AID 1128).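 Further: score merges feature fluorescence with signal-to-noise for each printed compound spot.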 The following applies: higher = more signal.
Experiment [2] deals with Human papillomavirus type 1a E7 protein (residues 1-88). The experiment can be described thus: HPV1a E7 small-molecule binders, primary screen, biochemical, small-molecule microarray, residues 1-88, 635 nm (AID 1129). The following applies: small-molecule microarray binding, fluorescence 635 nm; higher = more signal.
In experiment [3] the target is Focal adhesion kinase 1 (Homo sapiens) (UniProt Q05397). The experiment can be described thus: PTK2 protein binding on printed compound slides – biochemical, small-molecule microarray, 635/667 nm fluorescence, BSA, DTT, primary screen (AID 1130).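 Further: composite of spot emission at 667 nm and signal to noise over triplicate slides.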 The following applies: 635 nm fluorescence, higher = more signal.
Sequence of Focal adhesion kinase 1 (Homo sapiens) (Q05397 whole entry, looked up): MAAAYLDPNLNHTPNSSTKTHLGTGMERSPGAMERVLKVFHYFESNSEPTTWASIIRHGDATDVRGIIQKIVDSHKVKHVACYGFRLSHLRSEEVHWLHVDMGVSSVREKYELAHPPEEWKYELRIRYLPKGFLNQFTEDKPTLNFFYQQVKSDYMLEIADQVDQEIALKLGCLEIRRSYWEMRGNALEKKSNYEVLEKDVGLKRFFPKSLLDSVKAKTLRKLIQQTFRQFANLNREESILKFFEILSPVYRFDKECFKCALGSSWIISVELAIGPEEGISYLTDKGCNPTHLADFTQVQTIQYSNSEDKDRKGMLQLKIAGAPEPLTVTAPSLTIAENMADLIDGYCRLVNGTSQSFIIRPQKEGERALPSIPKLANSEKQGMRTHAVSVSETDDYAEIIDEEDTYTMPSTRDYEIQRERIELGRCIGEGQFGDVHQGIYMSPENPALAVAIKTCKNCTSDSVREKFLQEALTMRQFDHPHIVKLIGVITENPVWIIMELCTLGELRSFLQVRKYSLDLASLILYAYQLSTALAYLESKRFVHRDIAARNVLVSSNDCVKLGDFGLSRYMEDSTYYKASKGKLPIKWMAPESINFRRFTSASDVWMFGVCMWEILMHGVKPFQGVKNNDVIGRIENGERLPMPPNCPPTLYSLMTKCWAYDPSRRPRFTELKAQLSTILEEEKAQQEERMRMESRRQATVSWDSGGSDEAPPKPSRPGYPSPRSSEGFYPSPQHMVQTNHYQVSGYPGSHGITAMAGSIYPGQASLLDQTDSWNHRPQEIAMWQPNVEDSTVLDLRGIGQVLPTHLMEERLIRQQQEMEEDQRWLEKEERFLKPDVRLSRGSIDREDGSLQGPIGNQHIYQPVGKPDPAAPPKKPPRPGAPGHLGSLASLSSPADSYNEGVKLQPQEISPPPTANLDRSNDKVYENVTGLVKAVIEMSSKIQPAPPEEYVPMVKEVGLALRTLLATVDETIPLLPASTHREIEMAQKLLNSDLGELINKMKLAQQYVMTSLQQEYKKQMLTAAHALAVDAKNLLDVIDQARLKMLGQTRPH
Experiment [4] concerns Fibrinogen (Alexa647-labelled). Description: Alexa647-fibrinogen binding to printed small molecules – biochemical, small-molecule microarray, 635/667 nm fluorescence, artefact control for SMM control-protein annotation, profiling panel (AID 1131).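 Further: z-score merges 667 nm fluorescence with per-spot signal-to-noise over triplicate slides.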 The following applies: fibrinogen-A647 binding fluorescence, higher = more signal.
The target in experiment [5] is Follistatin (Homo sapiens) (UniProt P19883). The experiment can be described thus: FST protein binding to printed compounds – biochemical, small-molecule microarray, 635/667 nm fluorescence, primary screen (AID 1132). As to conditions: 635 nm fluorescence, higher = more signal.
Sequence of Follistatin (Homo sapiens) (P19883 whole entry, looked up): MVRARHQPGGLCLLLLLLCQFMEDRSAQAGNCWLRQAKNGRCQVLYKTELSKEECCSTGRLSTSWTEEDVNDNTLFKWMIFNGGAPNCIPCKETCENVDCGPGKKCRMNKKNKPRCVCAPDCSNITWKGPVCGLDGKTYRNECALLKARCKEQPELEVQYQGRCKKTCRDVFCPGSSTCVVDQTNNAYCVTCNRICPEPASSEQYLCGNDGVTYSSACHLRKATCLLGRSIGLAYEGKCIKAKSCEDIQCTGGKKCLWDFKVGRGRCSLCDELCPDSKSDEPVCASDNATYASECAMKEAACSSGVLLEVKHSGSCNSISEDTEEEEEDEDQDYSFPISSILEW
Experiment [6] deals with Fibroblast growth factor 2 (Homo sapiens) (UniProt P09038). Description: basic fibroblast growth factor binding to printed compounds – biochemical, small-molecule microarray, 635/667 nm fluorescence, primary screen (AID 1133). As to conditions: FGF2, fluorescence 635/667, higher = more signal.
Sequence of Fibroblast growth factor 2 (Homo sapiens) (P09038 whole entry, looked up): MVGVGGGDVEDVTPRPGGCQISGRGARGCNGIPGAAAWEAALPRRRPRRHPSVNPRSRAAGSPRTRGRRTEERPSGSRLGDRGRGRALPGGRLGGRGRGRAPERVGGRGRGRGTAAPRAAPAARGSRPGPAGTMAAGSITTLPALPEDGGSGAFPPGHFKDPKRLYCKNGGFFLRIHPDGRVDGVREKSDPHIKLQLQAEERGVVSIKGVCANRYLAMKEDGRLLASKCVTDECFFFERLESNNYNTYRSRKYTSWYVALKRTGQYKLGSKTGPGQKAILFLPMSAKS
A short description of experiment [7]: JC-1 mitochondrial potential readout, lung cancer cells – cell-based, A549, JC-1 fluorescence, basal, 24 h, 100 nL, profiling panel (AID 1138).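 Further: A549 lung adenocarcinoma cells under basal conditions with no added stimulus; test concentration not given here.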 The following applies: higher = more signal.
Another experiment relates to Lefty1. Description: Lefty1 protein binding to printed compounds – biochemical, small-molecule microarray, 635/667 nm fluorescence, primary screen (AID 1139). As to conditions: fluorescence 635/667, higher = more signal.
Experiment [8] has as its system wheat germ agglutinin (Triticum aestivum), Alexa647-labelled. The experiment can be described thus: Alexa647-WGA lectin binding to printed small molecules – biochemical, small-molecule microarray, 635/667 nm fluorescence, artefact control for SMM control-protein annotation, profiling panel (AID 1140).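 Further: score merges 667 nm feature emission with signal to noise over triplicate slides.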 As to conditions: WGA-A647 binding, 635 nm fluorescence, higher = more signal.

Experiment [9] deals with Luciferin 4-monooxygenase (Photinus pyralis) (UniProt P08659). The experiment can be described thus: inhibition of purified Photinus pyralis luciferase – biochemical, luminescence, purified enzyme, 2006 set, primary screen (AID 1141).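 Further: cell-free assay with purified firefly luciferase at 100 ng per well in PBS; test concentration not given here.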 The following applies: purified firefly luciferase, SteadyGlo luminescence, 30 min; higher = more signal, called active from +8 up or from −8 down.
Sequence of Luciferin 4-monooxygenase (Photinus pyralis) (P08659 whole entry, looked up): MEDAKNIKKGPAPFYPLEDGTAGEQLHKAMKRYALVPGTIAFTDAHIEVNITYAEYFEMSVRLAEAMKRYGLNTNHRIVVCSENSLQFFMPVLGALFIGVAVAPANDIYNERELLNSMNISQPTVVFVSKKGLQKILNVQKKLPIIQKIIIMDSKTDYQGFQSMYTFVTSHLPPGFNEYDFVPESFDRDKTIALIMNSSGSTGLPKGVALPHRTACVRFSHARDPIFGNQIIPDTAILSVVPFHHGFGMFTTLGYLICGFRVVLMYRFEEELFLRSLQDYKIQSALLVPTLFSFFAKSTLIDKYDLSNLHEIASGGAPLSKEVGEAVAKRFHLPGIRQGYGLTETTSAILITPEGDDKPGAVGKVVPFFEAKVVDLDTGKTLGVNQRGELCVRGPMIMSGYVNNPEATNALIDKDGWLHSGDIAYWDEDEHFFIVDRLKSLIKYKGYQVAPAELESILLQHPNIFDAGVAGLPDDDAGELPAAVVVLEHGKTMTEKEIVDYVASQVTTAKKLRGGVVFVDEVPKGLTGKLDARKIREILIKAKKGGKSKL

For experiment [10], the system named is Wnt5a (protein binding on small-molecule microarray). Description: small molecules binding Wnt5a protein – biophysical, small-molecule microarray, 635/667 nm fluorescence, primary screen (AID 1142).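 Further: fluorescence read at 667 nm with signal to noise per printed feature.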 As to conditions: 635 nm fluorescence, higher = more signal.
Experiment [11] can be described thus: ATP-based viability of Huh7 replicon cells – cell-based, CellTiter-Glo luminescence, basal, 48 h, cytotoxicity control for HCV replication inhibitor project, primary screen (AID 1143).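 Further: Huh7 hepatoma cells carrying a hepatitis C replication reporter with no stimulus; test concentration not given here.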 The following applies: higher = more signal, called active from +8 up or from −8 down. (In general: A replicon is a self-replicating genome or part of one, used to study replication in cells.)

The nature of experiment [12]: Pseudomonas biofilm growth suppression – PAO1 strain, BacTiter-Glo luminescence, LB-PBS, primary screen (AID 1144). The following applies: P. aeruginosa PAO1 biofilm, 12 h, higher = more signal.
A short description of experiment [13]: basal CRE-LacZ reporter activity in PC12 – cell-based, unstimulated, primary screen (AID 1145). As to conditions: no forskolin, luminescence, 4.5 h, higher = more signal, called active from +8 up or from −8 down.
The nature of experiment [14]: forskolin-driven CRE-LacZ activity in PC12 – cell-based, CRE-LacZ reporter, forskolin-stimulated, primary screen (AID 1146).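 Further: PC12 cells with 6xCRE LacZ reporter stimulated by forskolin 10 µM; beta-galactosidase reporter signal reflecting CREB driven transcription.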 The following applies: luminescence, 4.5 h, higher = more signal, called active from +8 up or from −8 down.
Experiment [15] addresses Streptavidin (Streptomyces avidinii) (UniProt P22629). Description: compounds binding control protein streptavidin – biophysical, small-molecule microarray, 635/667 nm fluorescence, artefact control for SMM compound annotation, primary screen (AID 1147).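 Further: signal reflects streptavidin binding to arrayed compounds as a control protein.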 The following applies: higher = more signal.
The nature of experiment [16]: probe aInhba binding on compound microarray – biochemical, small-molecule microarray, 635/667 nm fluorescence, primary screen (AID 1148).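 Further: score merges 667nm spot fluorescence with signal-to-noise for antibody binding to printed compounds.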 As to conditions: higher = more signal.
For experiment [17], the target named is Torsin-1A (Homo sapiens) (UniProt O14656). Description: TOR1A wild-type binding on microarray – cell lysate, small-molecule microarray, lysate, 635/667 nm, primary screen (AID 1149). As to conditions: COS7 hTOR1A-WT lysate, 635 nm fluorescence, higher = more signal.
Sequence of Torsin-1A (Homo sapiens) (O14656 whole entry, looked up): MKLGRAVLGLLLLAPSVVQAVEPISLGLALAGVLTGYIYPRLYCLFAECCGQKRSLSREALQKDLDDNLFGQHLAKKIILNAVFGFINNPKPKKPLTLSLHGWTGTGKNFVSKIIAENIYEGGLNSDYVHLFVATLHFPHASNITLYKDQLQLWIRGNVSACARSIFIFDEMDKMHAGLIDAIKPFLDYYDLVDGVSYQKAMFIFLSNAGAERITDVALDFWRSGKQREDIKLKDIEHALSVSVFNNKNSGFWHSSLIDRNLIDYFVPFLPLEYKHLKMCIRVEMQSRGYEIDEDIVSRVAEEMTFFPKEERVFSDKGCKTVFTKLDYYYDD
The target is the same in experiment [18]. The experiment can be described thus: torsin A mutant lysate binding on microarrays – cell lysate, small-molecule microarray, COS7 lysate, 635/667 nm fluorescence, primary screen (AID 1150).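 Further: score pools 667 nm emission and signal to noise measuring lysate protein binding.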 The following applies: COS7 hTOR1A mutant lysate, 635 nm fluorescence, higher = more signal.
Experiment [19] has as its system Sonic hedgehog protein (Shh). Description: Sonic hedgehog microarray binding compounds – biochemical, small-molecule microarray, 635/667 nm fluorescence, primary screen (AID 1151).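 Further: Shh protein binding to compounds spotted on small-molecule microarray slides; score combines spot fluorescence intensity with signal-to-noise across triplicate slides.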 The following applies: 635 nm fluorescence, higher = more signal.

“And” between values parts separate entries of the source, which are not always exact repeats. Equal values may be shown once. The source made the active and inactive calls. Unless noted, how the calls were made is not given here.

Sequence of Streptavidin (Streptomyces avidinii) (P22629 whole entry, looked up): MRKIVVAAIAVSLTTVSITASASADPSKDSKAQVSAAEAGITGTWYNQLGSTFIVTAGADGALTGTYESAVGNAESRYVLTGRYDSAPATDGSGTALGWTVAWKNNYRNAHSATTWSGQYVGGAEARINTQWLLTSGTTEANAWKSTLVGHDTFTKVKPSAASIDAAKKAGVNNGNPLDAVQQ

As to `C=CCN(CCCCC)C(=O)C(c1cccs1)N(C(=O)/C=C\C(=O)O)c1ccc(CCO)cc1` (centres undefined), the composite z-score in experiment [1] was -0.206 and -1.12; in experiment [2], -0.502 and -0.625; in experiment [3], -0.279 and -0.0021; in experiment [4], -1.39 and -1.21; in [5] it was -1.43 and -0.996; in [6], -1.54 and -1.4. Further, the composite z-score in the experiment on Lefty1 is -1.07 and -1.27; in experiment [8], -0.573 and -0.325; in [10], -0.909 and -0.947; in experiment [15] it was -1.72 and -1.16; in [16], -0.331 and -0.0021; with Torsin-1A (Homo sapiens) [17], -2.38 and -1.69. Besides, the composite z-score with Torsin-1A (Homo sapiens) [18] is -1.96 and -1.51; in experiment [19], -0.975 and -0.587. The z-score was 0.868 and 0.897 in experiment [7]; -1.24 (inactive) and -0.887 (inactive) in experiment [9]; 0.162 (inactive) and 0.193 (inactive) in experiment [11]; 0.0224 (inactive) and -0.188 (inactive) in experiment [12]; 0.459 (inactive) and 0.597 (inactive) in experiment [13]; -0.343 (inactive) and -0.244 (inactive) in experiment [14].
Regarding `C=CCN(C(=O)C1N(c2ccc(CCO)cc2)C(=O)C2C(C(=O)O)C3C=CC21O3)c1ccc(OC)cc1` (centres undefined), the composite z-score is 0.0218 and -0.668 in experiment [1]; -0.304 and -0.769 in experiment [2]; 0.0134 and -1.17 in experiment [3]; -0.369 and -1.3 in experiment [4]; -0.697 and -0.794 in experiment [5]; -1.24 and -1.75 in experiment [6]. In addition, the composite z-score with Lefty1 is -0.708 and -0.967; in experiment [8] it was 0.0183 and -0.967; in experiment [10] it was -0.416 and -0.717; in experiment [15], -0.683 and -1.98; in experiment [16] it was -0.0066 and -0.311; with Torsin-1A (Homo sapiens) [17], -1.29 and -2.7. The composite z-score in the experiment with Torsin-1A (Homo sapiens) [18] is -0.584 and -1.23; in experiment [19], -0.141 and -1.28. Besides, the z-score in experiment [7] was -0.742 and -0.718; in [9] it was -0.622 (inactive) and 2.07 (inactive); in experiment [11], -0.0172 (inactive) and -1.2 (inactive); in [12], -0.143 (inactive) and -1.34 (inactive); in experiment [13], 0.333 (inactive) and -1.97 (inactive); in experiment [14], -0.0772 (inactive) and -0.526 (inactive).
Turning to `CO[C@@H]1COC(=O)[C@H](Cc2ccccc2)NC(=O)CC=C[C@@H](C)[C@H](OC)COC(=O)[C@@H](C)NC(=O)CC=C[C@H]1C`, the composite z-score was 0.106 and 0.0473 in experiment [1]; -0.184 and -0.37 in experiment [2]; -0.129 and 0.183 in [3]; -0.116 and -0.231 in [4]; 1.32 and 1.18 in experiment [5]; 1.58 and 1.35 in [6]. The composite z-score in the experiment on Lefty1 is 1.54 and 1.35; in experiment [8], -0.714 and -0.807; in experiment [10], -0.21 and 0.189; in [15], -0.0436 and -0.304; in experiment [16], -0.0986 and -0.319; with Torsin-1A (Homo sapiens) [17], 1.37 and 0.668. The composite z-score with Torsin-1A (Homo sapiens) [18] is 0.671 and 0.335; in experiment [19], 2.07 and 1.98. For the same molecule, the z-score was 1.24 and 0.944 in experiment [7]; -0.554 (inactive) and -1.49 (inactive) in experiment [9]; -0.656 (inactive) and -1.53 (inactive) in experiment [11]; 0.345 (inactive) and -0.39 (inactive) in [13]; -0.95 (inactive) and -1.65 (inactive) in experiment [14].
Take `C=CCN(CCCC)C(=O)C1N(CCCCCCO)C(=O)C2C(C(=O)O)C3C=CC21O3` (centres undefined): the composite z-score in experiment [1] is -1.27 and 0.826; in experiment [2], -0.618 and -0.472; in experiment [3], -0.725 and -0.445; in [4] it was -0.574 and -1.65; in [5], -1.74 and -2.89; in experiment [6], -1.97 and -2.02. Moreover, the composite z-score in the experiment with Lefty1 is -2.3 and -2.2; in experiment [8], 0.483 and -1.28; in experiment [10], -0.718 and -0.319; in experiment [15], -1.46 and -1.12; in experiment [16] it was -0.35 and -0.312; with Torsin-1A (Homo sapiens) [17] it was 1.31 and -1.36. Also, the composite z-score was -2.04 and -2.49 with Torsin-1A (Homo sapiens) [18]; -1.18 and -1.43 in experiment [19]. The z-score in [7] is -0.242 and 0.214; in experiment [9] it was 0.314 (inactive) and 0.488 (inactive); in experiment [11] it was 0.427 (inactive) and 0.424 (inactive); in experiment [12], 0.759 (inactive) and 2.36 (inactive); in experiment [13], 0.0645 (inactive) and -0.769 (inactive); in experiment [14] it was 0.149 (inactive) and 0.147 (inactive).
